According to PubChem BioAssay (Tox21):
Unmarked numbers belong to inactive results. Records with an inconclusive call do not appear. Entries that show only a call come without a potency. Activity calls are given as the source filed them. Unless noted, calls come from the whole dose curve; as a rule, active = well fitted curve in the direction sought with a large enough effect in the repeat runs; inconclusive = weak or mixed curves; inactive = no such curve, though single readings can be large; an effect the other way counts as inactive or inconclusive.

What was measured:
[1] = Human pregnane X receptor (PXR) small molecule agonists, qHTS cell viability counter screen (AID 1346977); note: nearly all actives have a fitted effect of over 50% in size
In short: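 PXR-Luc HepG2, 2,000 cells/well, 5% charcoal-stripped FBS; 5hr settle; cpd 24hr, 37C/5% CO2; CellTiter-Fluor at 23hr, read 1hr later (fluorescence).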

[2] = Caspase-3/7 induction in HepG2 cells by small molecules, qHTS assay (AID 1346978); note: nearly all actives have a fitted effect of over 15% in size
In short: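 Caspase-3/7 induction was measured by Caspase-Glo 3/7 luminescence (30 min, room temperature) after a 17 hr compound exposure of wild-type HepG2 cells seeded at 2,000 per well and pre-incubated 5 hr.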

[3] = Caspase-3/7 induction in CHO-K1 cells by small molecules, qHTS cell viability counter screen (AID 1346979); note: nearly all actives have a fitted effect of over 35% in size
In short: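 Cells (CHO-K1, wild type) are plated at 1,500 per well and incubated 5hr. Test compounds in DMSO are then pinned in, followed by 16hr at 37C and 5% CO2. Viability is read by CellTiter-Fluor fluorescence after 1hr.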

[4] = Caspase-3/7 induction in CHO-K1 cells by small molecules, qHTS assay (AID 1346980); note: nearly all actives have a fitted effect of over 15% in size
In short: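 Luminescent Caspase-Glo 3/7 read (30min, room temperature) quantified apoptosis induction. Cells were wild-type CHO-K1, treated with compound for 17hr at 37 C and 5% CO2.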

[5] = Caspase-3/7 induction in HepG2 cells by small molecules, qHTS cell viability counter screen (AID 1346981); note: series mostly up to about 92 µM; nearly all actives have a fitted effect of over 30% in size
In short: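 Multiplexed with the caspase-3/7 assay: HepG2 cells, 16 hr compound treatment, CellTiter-Fluor viability detection by fluorescence.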

[6] = biological target: Nuclear receptor subfamily 1 group I member 2 (Homo sapiens) (UniProt O75469); experiment: Human pregnane X receptor (PXR) small molecule agonists, qHTS assay (AID 1346982); note: nearly all actives have a fitted effect of over 35% in size; note: potency is the fitted concentration of half-maximal effect
Nuclear receptor subfamily 1 group I member 2 (Homo sapiens), sequence (O75469 whole entry, looked up): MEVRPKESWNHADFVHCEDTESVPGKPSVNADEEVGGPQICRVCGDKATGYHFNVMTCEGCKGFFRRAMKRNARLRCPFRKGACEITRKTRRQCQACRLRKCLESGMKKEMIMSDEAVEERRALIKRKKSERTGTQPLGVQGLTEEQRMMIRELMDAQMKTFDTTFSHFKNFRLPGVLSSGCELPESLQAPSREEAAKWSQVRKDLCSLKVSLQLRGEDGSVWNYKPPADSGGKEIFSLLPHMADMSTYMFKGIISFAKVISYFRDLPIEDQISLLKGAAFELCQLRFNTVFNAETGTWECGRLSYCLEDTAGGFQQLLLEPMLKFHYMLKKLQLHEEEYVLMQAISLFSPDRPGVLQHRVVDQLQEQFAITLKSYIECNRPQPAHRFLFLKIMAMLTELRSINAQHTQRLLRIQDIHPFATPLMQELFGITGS
In short: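 We seeded PXR-Luc HepG2 cells in assay medium containing 5% charcoal-stripped FBS, added compounds 5 hr later, incubated 24 hr, and read luminescence with ONE-Glo reagent.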

[7] = biological target: Acetylcholinesterase (Homo sapiens) (UniProt P22303); experiment: Acetylcholinesterase (AChE) small molecule antagonists: colormetric cell-based qHTS assay (AID 1347395; calls by dose curve; note: nearly all actives have a fitted effect of over 30% in size; note: potency is the fitted concentration of half-maximal effect)
Acetylcholinesterase (Homo sapiens), sequence (P22303 whole entry, looked up): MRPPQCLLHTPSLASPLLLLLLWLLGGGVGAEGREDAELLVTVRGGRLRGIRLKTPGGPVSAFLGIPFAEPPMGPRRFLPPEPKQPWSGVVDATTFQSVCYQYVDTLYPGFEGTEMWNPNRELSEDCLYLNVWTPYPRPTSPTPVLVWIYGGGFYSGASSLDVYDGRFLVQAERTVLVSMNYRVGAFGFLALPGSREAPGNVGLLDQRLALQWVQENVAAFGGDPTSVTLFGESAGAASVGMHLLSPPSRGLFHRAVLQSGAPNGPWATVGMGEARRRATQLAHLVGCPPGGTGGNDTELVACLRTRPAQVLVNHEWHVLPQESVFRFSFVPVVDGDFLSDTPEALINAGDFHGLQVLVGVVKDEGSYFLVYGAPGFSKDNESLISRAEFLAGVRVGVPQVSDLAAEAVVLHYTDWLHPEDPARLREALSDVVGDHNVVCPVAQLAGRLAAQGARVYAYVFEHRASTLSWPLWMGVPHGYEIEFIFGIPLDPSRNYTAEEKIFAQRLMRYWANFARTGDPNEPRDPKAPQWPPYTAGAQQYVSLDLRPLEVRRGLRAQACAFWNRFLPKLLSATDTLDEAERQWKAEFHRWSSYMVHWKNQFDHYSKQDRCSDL
In short: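 Colorimetric read-out: DTNB detects thiocholine released when cellular AChE in SH-SY5Y cells hydrolyses acetylthiocholine. Cells attached overnight, received compound for 30 min at 37 C, then substrate mix for 90 min at 37 C.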

[8] = biological target: Nuclear receptor subfamily 1 group I member 2 (Rattus norvegicus) (UniProt Q9R1A7); experiment: Rat pregnane X receptor (rPXR) activation by small molecules, qHTS assay (AID 1346983); conditions: rPXR luciferase reporter cells, One-Glo luminescence, 24 h; max activation: hits give high values; note: nearly all actives have a fitted effect of over 20% in size
Nuclear receptor subfamily 1 group I member 2 (Rattus norvegicus), sequence (Q9R1A7 whole entry, looked up): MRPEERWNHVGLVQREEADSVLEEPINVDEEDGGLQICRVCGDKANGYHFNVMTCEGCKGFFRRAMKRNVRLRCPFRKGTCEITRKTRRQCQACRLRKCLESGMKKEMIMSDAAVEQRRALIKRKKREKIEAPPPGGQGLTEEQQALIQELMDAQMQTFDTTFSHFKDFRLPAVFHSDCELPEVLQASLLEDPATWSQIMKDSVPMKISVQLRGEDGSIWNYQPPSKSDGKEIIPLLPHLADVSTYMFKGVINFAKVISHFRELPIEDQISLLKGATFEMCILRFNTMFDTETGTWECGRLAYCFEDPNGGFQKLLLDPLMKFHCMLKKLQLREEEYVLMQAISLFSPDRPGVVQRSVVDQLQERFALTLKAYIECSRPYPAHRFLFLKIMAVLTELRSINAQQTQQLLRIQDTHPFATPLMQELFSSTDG
In short: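 Luminescent readout (One-Glo luciferase, 30 min room temperature) followed 24 hr compound treatment at 37 C of rPXR cells plated 2,000 per well and preincubated 5hr; qHTS format with compounds delivered in DMSO.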

[9] = biological target: Nuclear receptor subfamily 1 group I member 2 (Homo sapiens) (UniProt O75469); experiment: CYP3A4 induction through human pregnane X receptor (PXR) by small molecules, qHTS assay (AID 1346984); note: nearly all actives have a fitted effect of over 40% in size
In short: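 qHTS, concentration-response format: HepG2 DPX-2 line, PXR/CYP3A4-luc. Exposure 24 h, 37C. Substrate Luciferin-IPA 3uM final, 3 h. Detection One-Glo, 30 min RT.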

[10] = biological target: Nuclear receptor subfamily 1 group I member 2 (Homo sapiens) (UniProt O75469); experiment: Human pregnane X receptor (PXR) activation by small molecules, qHTS assay (AID 1346985); note: nearly all actives have a fitted effect of over 40% in size; note: potency is the fitted concentration of half-maximal effect
In short: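 DPX-2 cells (HepG2 co-transfected with a PXR response element and a CYP3A4-promoter luciferase construct) were seeded at 2,000 per well, rested 5 hr at 37C, then exposed to DMSO-dissolved compounds for 24 hr. Activation was read as luciferase luminescence.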

## COC(=O)c1c(C(F)F)nc(C(F)(F)F)c(C2=NCCS2)c1CC(C)C
[1]
  Potency: inactive
[2]
  Potency: inactive
[3]
  Potency: inactive
[4]
  Potency: inactive
[5]
  Potency: inactive
[6]
  Potency: 0.77 µM (active)
[7]
  Potency: inactive

## CC(Oc1ccc(Oc2ncc(C(F)(F)F)cc2Cl)cc1)C(=O)O (configuration not stated)
[1]
  Potency: inactive
[2]
  Potency: inactive
[3]
  Potency: inactive
[4]
  Potency: inactive
[5]
  Potency: inactive
[6]
  Potency: inactive
[7]
  Potency: inactive

## CCOP(=O)(N=C1SCCS1)OCC
[1]
  Potency: inactive
[2]
  Potency: inactive
[3]
  Potency: inactive
[4]
  Potency: inactive
[5]
  Potency: inactive

## COc1cc2c(cc1OC)[C@@]13CCN4CC5=CCO[C@H]6CC(=O)N2[C@H]1[C@H]6[C@H]5C[C@H]43
[1]
  Potency: inactive
[2]
  Potency: inactive
[3]
  Potency: inactive
[4]
  Potency: inactive
[5]
  Potency: inactive
[6]
  Potency: 21.7 µM (active)
[8]
  max activation: -4.15%
[9]
  Potency: inactive
[7]
  Potency: inactive

## O=[N+]([O-])c1cccc2c([N+](=O)[O-])cccc12
[1]
  Potency: inactive
[2]
  Potency: inactive
[3]
  Potency: inactive
[4]
  Potency: inactive
[5]
  Potency: inactive
[6]
  Potency: inactive
[7]
  Potency: inactive

## N#CCCC#N
[1]
  Potency: inactive
[2]
  Potency: inactive
[3]
  Potency: inactive
[4]
  Potency: inactive
[5]
  Potency: inactive
[6]
  Potency: inactive
[7]
  Potency: inactive

## CC(C)CC(N(C)C)C1(c2ccc(Cl)cc2)CCC1 (configuration not stated)
[1]
  Potency: inactive
[2]
  Potency: inactive
[3]
  Potency: inactive
[4]
  Potency: inactive
[5]
  Potency: inactive
[6]
  Potency: inactive
[8]
  max activation: -2.56%
[9]
  Potency: inactive
[10]
  Potency: inactive

## N#CCNCC#N
[1]
  Potency: inactive
[2]
  Potency: inactive
[3]
  Potency: inactive
[4]
  Potency: inactive
[5]
  Potency: inactive
[6]
  Potency: inactive
[7]
  Potency: inactive

## COC(=O)C(C)Oc1ccc(Oc2ccc(Cl)cc2Cl)cc1 (configuration not stated)
[1]
  Potency: inactive
[2]
  Potency: inactive
[3]
  Potency: inactive
[4]
  Potency: inactive
[5]
  Potency: inactive
[6]
  Potency: inactive
[7]
  Potency: inactive

## BrCCCCCCBr
[1]
  Potency: inactive
[2]
  Potency: inactive
[3]
  Potency: inactive
[4]
  Potency: inactive
[5]
  Potency: inactive
[6]
  Potency: inactive
[7]
  Potency: 63.3 µM (active)

## CC1=C(C(=O)O)N2C(=O)[C@@H](N)[C@H]2SC1
[1]
  activity change, negative = cytotoxicity: 20.6% [at 19 µM]
[2]
  caspase activation: -0.113% [at 19 µM]
[3]
  activity change, negative = cytotoxicity: 7.27% [at 19 µM]
[4]
  caspase-3/7 activation: 0.154% [at 19 µM]
[5]
  activity change, negative = cytotoxicity: 0.509% [at 19 µM]
[6]
  activation: -3.97% [at 19 µM]
[7]
  activity, negative = inhibition: 0.304% [at 23.6 µM]

## Cc1nc(N)nc(N)n1
[1]
  Potency: inactive
[2]
  Potency: inactive
[3]
  Potency: inactive
[4]
  Potency: inactive
[5]
  Potency: inactive
[6]
  Potency: inactive
[7]
  Potency: inactive

## CC(C)(C)OC(=O)c1ncn2c1[C@@H]1CCCN1C(=O)c1c(Br)cccc1-2
[1]
  Potency: inactive
[2]
  Potency: inactive
[3]
  Potency: inactive
[4]
  Potency: inactive
[5]
  Potency: inactive
[6]
  Potency: 13.3 µM (active)
[8]
  max activation: -1.76%
[10]
  Potency: 15.8 µM (active)
[7]
  Potency: inactive

## CCC(C)(C)c1cc(-n2nc3ccccc3n2)c(O)c(C(C)(C)CC)c1
[1]
  Potency: inactive
[2]
  Potency: inactive
[3]
  Potency: inactive
[4]
  Potency: inactive
[5]
  Potency: inactive
[6]
  Potency: 69.6 µM (active)
[7]
  Potency: inactive

## ClC(Cl)(Cl)C(Cl)(Cl)Cl
[1]
  Potency: inactive
[2]
  Potency: inactive
[3]
  Potency: inactive
[4]
  Potency: inactive
[5]
  Potency: inactive
[6]
  Potency: inactive
[7]
  Potency: inactive

## CC1=NNC(=O)N(/N=C/c2cccnc2)C1
[1]
  Potency: inactive
[2]
  Potency: inactive
[3]
  Potency: inactive
[4]
  Potency: inactive
[5]
  Potency: inactive
[6]
  Potency: inactive
[7]
  Potency: inactive

## COc1ccc(C(=O)N2CCCC2=O)cc1
[1]
  Potency: inactive
[2]
  Potency: inactive
[3]
  Potency: inactive
[4]
  Potency: inactive
[5]
  Potency: inactive

## CC1(C)C(=O)NC(=O)NC1=O
[1]
  Potency: inactive
[2]
  Potency: inactive
[3]
  Potency: inactive
[4]
  Potency: inactive
[5]
  Potency: inactive
[6]
  Potency: inactive
[7]
  Potency: inactive

## C[N+](C)=CCl
[1]
  Potency: inactive
[2]
  Potency: inactive
[3]
  Potency: inactive
[4]
  Potency: inactive
[5]
  Potency: inactive
[6]
  Potency: inactive
[7]
  Potency: inactive

## CCCCCCBr
[1]
  Potency: inactive
[2]
  Potency: inactive
[3]
  Potency: inactive
[4]
  Potency: inactive
[5]
  Potency: inactive

## CCNc1nc(NC(C)C)nc(OC)n1
[1]
  Potency: inactive
[2]
  Potency: inactive
[3]
  Potency: inactive
[4]
  Potency: inactive
[5]
  Potency: inactive
[6]
  Potency: 27.3 µM (active)
[7]
  Potency: inactive

## CCS(=O)(=O)CCSP(=O)(OC)OC
[1]
  Potency: inactive
[2]
  Potency: inactive
[3]
  Potency: inactive
[4]
  Potency: inactive
[5]
  Potency: inactive
[6]
  Potency: inactive

## OC(c1ccc(F)cc1)(c1cncnc1)c1ccccc1Cl (configuration not stated)
[1]
  Potency: inactive
[2]
  Potency: inactive
[3]
  Potency: inactive
[4]
  Potency: inactive
[5]
  Potency: inactive
[6]
  Potency: 30.6 µM (active)
[7]
  Potency: inactive

## CC(=O)Nc1cc([As](=O)(O)O)ccc1O
[1]
  Potency: inactive
[2]
  Potency: inactive
[3]
  Potency: inactive
[4]
  Potency: inactive
[5]
  Potency: inactive
[6]
  Potency: inactive
[8]
  max activation: -4.41%
[9]
  Potency: inactive
[10]
  Potency: inactive
[7]
  Potency: inactive

## CCN(Cc1ccc(Cl)nc1)/C(=C/[N+](=O)[O-])NC
[1]
  Potency: inactive
[2]
  Potency: inactive
[3]
  Potency: inactive
[4]
  Potency: inactive
[5]
  Potency: inactive
[6]
  Potency: inactive
[8]
  max activation: -0.716%
[9]
  Potency: inactive
[10]
  Potency: inactive
[7]
  Potency: inactive

## O=S(=O)(O)C(F)(F)C(F)(F)C(F)(F)C(F)(F)C(F)(F)C(F)(F)F
[1]
  Potency: inactive
[2]
  Potency: inactive
[3]
  Potency: inactive
[4]
  Potency: inactive
[5]
  Potency: inactive
[6]
  Potency: inactive
[7]
  Potency: inactive
